This note sets out measurements from PubChem BioAssay AID1578 (Sanford-Burnham Center for Chemical Genomics, 2009).

In all, about 290,000 compounds went through this assay and about 3,000 (1%) were called active. The entries come from a sample that favours actives as a whole. Values without a mark were called inactive. No stated cut-off is given here; in the data, active means inhibition mostly above about 36% (no sharp cut-off); inactive means mostly below about 34%.

The nature of this assay: NOD1 signaling inhibitors, primary screen, cell-based, luminescence, uHTS (AID 1578).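 Further: HEK-293T reporter cells stimulated with the NOD1 agonist gamma-tri-DAP.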 To be noted: NOD1-driven NF-kB luciferase reporter cells, at 4 µM, hits give high values. Background: Reporter assays use an easily measured gene product as a stand-in for the process of interest.
As a reminder, the inhibition is the relative decrease from the control value, in per cent. For `CCN(CC)c1ccc(S(=O)(=O)N2CCOCC2)cc1NC(=O)CN1CCN(Cc2ccccc2)CC1`, the inhibition was -3.8%.
Under `CC(=O)Nc1cccc(NC(=O)c2ccc([N+](=O)[O-])cc2Cl)c1` stands -5.3%.
The result for `CSC1=C(C#N)C(=O)NC(c2ccccc2O)S1` (configuration not stated) reads -3.8%; that for `CCOc1ccc(C(=O)NCCC(=O)N2CCC3(CC2)NCCc2[nH]cnc23)cc1`, -23.8%; that for `CCOC(=O)c1sc(NC(=O)c2cccc(S(=O)(=O)N3CCc4ccccc43)c2)c(C#N)c1C`, 79.7% (active).
The result for `CCc1cc2c(=O)[nH]c(Cc3ccccc3)nc2s1` reads 0.4%; that for `Clc1ccc(/C=C/c2ncc[nH]2)c(Cl)c1`, -2%.
Regarding `COc1cccc(CNC(=O)CN(C)S(=O)(=O)c2cccc3cccnc23)c1`, the inhibition is -2.3%.
The result for `CC1Cc2ccccc2N1CC(=O)NC(=O)NCc1ccco1` (configuration not stated) reads -5.2%.
The result for `Cc1cccc2nc(CSc3ncccc3C(=O)O)cn12` reads -32.8%; that for `CCCCCCCCCCCC(=O)NC(C(=O)OCC)C(O)c1cccc([N+](=O)[O-])c1` (configuration not stated), 34.1%.
As for `CCOc1cc(Br)cc(C(c2c(C(=O)O)[nH]c3ccccc23)c2c(C(=O)O)[nH]c3ccccc23)c1O`, the inhibition was 18%.
Under `Oc1ccc(N=Nc2ccc3c(c2)OCO3)c2ccccc12` stands 109% (active).
The result for `O=c1oc2ccccc2cc1-c1ccc(O)cc1` reads 54.1%.
Under `Nc1nccnc1C(=O)OCC(=O)NNC(=O)c1ccccc1` stands -27.6%.
`Cc1nonc1NC(=O)CSc1nc(C23CC4CC(CC(C4)C2)C3)nc2ccccc12`: the inhibition was 2.5%.
Under `Cc1ccc(NCC(=O)N/N=C/c2cc3ccccc3nc2Cl)cc1` stands -21.8%; under `O=C(CCC(=O)Nc1cc(C(F)(F)F)ccc1Cl)N/N=C\c1cc([N+](=O)[O-])ccc1O`, 3%; under `CC1Cc2cc(S(=O)(=O)NCc3ccccc3)ccc2N1C(=O)C1CC1` (configuration not stated), -4.7%.
As for `CC(CC(=O)O)CC(=O)Nc1cc([N+](=O)[O-])ccc1O` (configuration not stated), the inhibition was -14.6%.
Under `O=C(Nc1ccc(N2CCN(C(=O)c3ccccc3)CC2)cc1)c1ccc2c(c1)OCCO2` stands 31.2%; under `COC(=O)c1nc(NC(=O)c2cc(OC)c(OC)c(OC)c2)n[nH]1`, 15.5%; under `CCC(c1nnnn1C(C)C)N1CCN(C2CCCC2)CC1` (configuration not stated), -14%.
Under `COC(=O)Cc1[nH]n(-c2nc3ccccc3s2)c(=O)c1C(C)=Nc1ccc(Cl)cc1` stands 1%.
The result for `CSc1ccc(/C=N/Nc2cccc(C(=O)O)c2)cc1` reads 83.8% (active); that for `Cn1ncc(Cl)c1C(=O)Nc1sc2c(c1C(N)=O)CCC2`, -24.6%; that for `CCCCCCCSc1nnc(N)s1`, 5.6%.
Regarding `Cc1nc2ccc(NC(=O)c3ccc(S(=O)(=O)N(C)C)cc3)cc2s1`, the inhibition is -37.4%.
Turning to `Cc1ccc[n+](CC(=O)/C=C2\N(C)c3ccccc3C2(C)C)c1`, the inhibition is 27.4%.
The result for `Cc1ccc(C(=O)CCNc2ccc(Cl)cc2)o1` reads -29.8%; that for `CC(=O)Nc1ncnc2c1c(-c1ccc(Cl)cc1)nn2C(C)(C)C`, 39.6%.
The result for `Cc1cccc(OC(C)C(=O)N2CCCN(C)CC2)c1C` (configuration not stated) reads -5.8%; that for `Cc1ccccc1C(=O)N1CCN(c2ccc(NC(=O)c3ccc4c(c3)OCO4)cc2)CC1`, 3%.
Under `CCN1C(=O)/C(=c2\o/c(=C3\C=Cc4ccccc4N3CC)c(=O)n2CC)SC1=S` stands 4.4%; under `Oc1ccccc1N=Cc1c(O)ccc2oc3c(c12)CCCC3`, -2.1%; under `O=C(COC(=O)CNS(=O)(=O)c1ccccc1)Nc1ccc(Cl)cn1`, -21%.
With `O=C(O)/C=C/C(=O)NC1CCS(=O)(=O)C1` (configuration not stated), the inhibition was 99.9% (active).
Under `O=C(O)c1cc(C(F)(F)F)nc2c(C(F)(F)F)cccc12` stands -18.1%; under `CCN(Cc1ccccc1)S(=O)(=O)c1ccc(OC)cc1`, 14.2%; under `CCC1C/C(=C\c2cccnc2)C(=O)/C(=C/c2cccnc2)C1` (configuration not stated), 103% (active).
The result for `Cc1ccc(CCNC(=O)C23C[C@H]4C[C@@H](C2)CC(n2nnc(C)n2)(C4)C3)cc1` reads -3.3%; that for `CCCCc1oc2ccccc2c1C(=O)c1cc(I)c(OCCN(CC)CC)c(I)c1`, -7.6%.
Under `CCCC(=O)NC(C)c1nc2ccccc2n1CC` (configuration not stated) stands -18.7%; under `COC(=O)c1ccc2nc(C)c(C)nc2c1`, -2.5%.
Regarding `Cc1cnc(NC(=O)c2nn(C)cc2[N+](=O)[O-])s1`, the inhibition was 24.8%.
The result for `O=C(CSc1nc2ccccc2s1)NC1CCCC1` reads 9.6%.
In the case of `CC(C)(C)C1CCC(=NNC(=S)Nc2cccnc2)CC1` (configuration not stated), the inhibition was -17.4%.
Under `CC(=O)N1N=C2/C(=C/c3ccccc3)CCCC2C1c1ccccc1` (configuration not stated) stands 79.9% (active); under `O=c1c(Cc2ccccc2)c(O)ccn1C1CCCCCCC1`, -38.2%; under `N#C/C(=C\c1ccc(OCc2ccccc2)cc1)C(=O)Nc1nc2c(s1)CCN(Cc1ccccc1)C2`, -24.8%.
For the compound `CN(C)/C=C/C(=O)c1cnc(-c2ccccc2Cl)s1`, the inhibition is -20.8%.
The result for `COc1c(OC)c(O)c2c(=O)cc(-c3c(O)cccc3O)oc2c1OC` reads 2.2%; that for `Cc1ccccc1NC(=O)COC(=O)C1(C)CC1(Cl)Cl` (configuration not stated), -11.4%.
The result for `O=[N+]([O-])c1cccc(-c2nc(-c3ccccc3)c(-c3cccs3)[nH]2)c1` reads -1.1%; that for `CC(=O)N1[C@H](Cc2ccccc2)C=C[C@]1(C)C(=O)NCCc1c[nH]c2ccccc12`, -15.7%.
Under `CCOC(=O)N1CCN(C(=O)CSCC(=O)Nc2nc(-c3ccc(-c4ccccc4)cc3)cs2)CC1` stands 58.2% (active); under `CC1Cc2ccccc2N1c1ncnc2c1nnn2Cc1ccccc1` (configuration not stated), -0.2%; under `CCOC(=O)/C(=C\c1ccccc1)C(=O)c1cc(C(C)=O)c(Nc2ccccc2)s1`, 57.5%.
As to `Cc1ccc(-n2cc(C(=O)O)c(=O)cc2C)c(C)c1`, the inhibition was -25.8%.
The result for `O=c1c(Cc2ccc(F)cc2)c(O)ccn1C1CCCCC1` reads -17.4%; that for `O=C(O)/C=C/c1cccnc1`, -4.2%.
The result for `O=C(CCC(=O)NC1CCCCCC1)Nc1nnc(C(F)(F)F)s1` reads -18.1%.
